Data on 9 compounds can be found in PubChem BioAssay.

Calls of active or inactive are those of the source.

Assay [1] can be described thus: E. coli DRC41 culture turbidity changes, primary screen, E. coli filamentation inducer project, strain DRC41, OD650, 48 h (AID 1152).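 Also: E. coli MC1000 strain DRC41 lacking acrAB efflux pump and sulA.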 Particulars: E. coli DRC41 (acrAB sulA), higher = more signal, called active from +8 up or from −8 down.
The nature of assay [2]: small-molecule binders of probe aLefty1, primary screen, biochemical, small-molecule microarray, 635/667 nm fluorescence (AID 1153).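 Also: score merges spot fluorescence with signal-to-noise ratio from the scanned slide images.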 The conditions noted are these: higher = more signal.
A short description of assay [3]: PSAC antagonists in infected red cells, primary screen, cell-based, P. falciparum Indochina, OD700, 1 h (AID 1154). Particulars: P. falciparum Indochina infected RBC osmotic lysis, higher = more signal, called active from +8 up or from −8 down.
Assay [4] can be described thus: PSAC antagonists in infected red cells, primary screen, cell-based, P. falciparum Indochina, OD700, 2 h (AID 1155).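 Also: lysis reports solute entry through the parasite surface anion channel PSAC; channel blockers reduce lysis of infected cells.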 Particulars: P. falciparum Indochina infected erythrocytes, osmotic lysis OD700; higher = more signal, called active from +8 up or from −8 down.
Assay [5] is described as follows: osmotic lysis modulators in infected erythrocytes, primary screen, PSAC antagonist project, cell-based, P. falciparum Indochina, OD700, 3 h (AID 1156). The conditions noted are these: higher = more signal, called active from +8 up or from −8 down.
Assay [6] is described as follows: PSAC antagonists in infected red cells, primary screen, cell-based, P. falciparum Indochina, OD700, 18 h (AID 1157). The conditions noted are these: P. falciparum Indochina infected erythrocytes, osmotic lysis OD700, 18 h; higher = more signal, called active from +8 up or from −8 down.
The nature of assay [7]: modulators of S6 phosphorylation in cells, primary screen, cell-based, A549, cytoblot, luminescence, serum-stimulated (AID 1158).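 Also: serum-stimulated A549 lung adenocarcinoma cells; signal is phosphorylated S6 detected by cytoblot immunostaining with HRP secondary.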 The conditions noted are these: A549 phospho-S6 cytoblot, 5 h, higher = more signal.
Assay [8] concerns the target NADPH oxidase 2 (Homo sapiens) (UniProt P04839). Put plainly: NOX2-dependent H2O2 signal modulators, primary screen, NOX inhibitor project, cell-based, HEK293-NOX2, PMA-stimulated, Amplex Red fluorescence (AID 1159). Also: test concentration not given here. The conditions noted are these: 45 min, higher = more signal, called active from +8 up or from −8 down.
The target of assay [9] is NADPH oxidase 4 (Homo sapiens) (UniProt Q9NPH5). Put plainly: NOX4-dependent H2O2 signal modulators, primary screen, NOX inhibitor project, cell-based, HEK293-NOX4, tetracycline-induced, Amplex Red fluorescence (AID 1160). Particulars: 45 min, higher = more signal, called active from +8 up or from −8 down.
Assay [10] addresses NADPH oxidase 5 (Homo sapiens) (UniProt Q96PH1). Put plainly: NOX5-dependent H2O2 signal modulators, primary screen, NOX inhibitor project, cell-based, HEK293-NOX5, Amplex Red fluorescence (AID 1161). Particulars: HEK293-NOX5, ionomycin, 45 min, higher = more signal.
Assay [11] is described as follows: A549 cell viability effects, profiling panel, calcein-AM fluorescence, 48 h, basal (AID 1162). Also: test concentration not given here. Particulars: higher = more signal.
The nature of assay [12]: adipocyte viability effects, profiling panel, cell-based, 3T3-L1 adipocytes, calcein-AM fluorescence, 48 h, basal (AID 1163). Also: test concentration not given here. The conditions noted are these: 3T3-L1 adipocytes viability, higher = more signal.
Assay [13] in a line: HepG2 cell viability effects, profiling panel, calcein-AM fluorescence, 48 h, basal (AID 1164). Also: test concentration not given here. Particulars: higher = more signal.
Assay [14] is described as follows: MM1S cell viability effects, profiling panel, calcein-AM fluorescence, 48 h, basal (AID 1165).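 Also: viability of MM1S multiple myeloma cells under basal unstimulated conditions; test concentration not given here.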 Particulars: higher = more signal.
Assay [15] can be described thus: basal RPMI8226 viability, no added stimulus, profiling panel, cell-based, calcein-AM fluorescence, 48 h, PK04 Diversity Set (AID 1166).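 Also: cells grown under basal conditions without added stimulus; test concentration not given here.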 Particulars: RPMI8226 myeloma viability, higher = more signal.
Assay [16] is described as follows: basal HepG2 mitochondrial membrane potential changes, profiling panel, cell-based, JC-1 fluorescence, 24 h, 100 nL compound (AID 1167). Also: test concentration not given here. Particulars: higher = more signal.
Assay [17] can be described thus: basal 3T3-L1 adipocyte mitochondrial potential changes, profiling panel, cell-based, JC-1 fluorescence, 3T3-L1 adipocytes, 24 h, 100 nL compound (AID 1168). Also: test concentration not given here. Particulars: JC-1 mitochondrial fluorescence, higher = more signal, called active from +8 up or from −8 down.
The nature of assay [18]: basal RPMI8226 mitochondrial membrane potential changes, profiling panel, cell-based, JC-1 fluorescence, 24 h, 100 nL compound (AID 1169). Also: test concentration not given here. The conditions noted are these: RPMI8226 myeloma, JC-1 mitochondrial potential fluorescence, higher = more signal.
A short description of assay [19]: basal MM1S mitochondrial membrane potential changes, profiling panel, cell-based, JC-1 fluorescence, 24 h, 100 nL compound (AID 1170). Also: test concentration not given here. The conditions noted are these: higher = more signal.
Assay [20] can be described thus: A549 lung cancer cell viability effects, profiling panel, resazurin fluorescence, 24 h, PK04 Diversity Set (AID 1171). Also: test concentration not given here. The conditions noted are these: higher = more signal, called active from +8 up or from −8 down.

NADPH oxidase 4 (Homo sapiens), sequence (Q9NPH5 whole entry, looked up): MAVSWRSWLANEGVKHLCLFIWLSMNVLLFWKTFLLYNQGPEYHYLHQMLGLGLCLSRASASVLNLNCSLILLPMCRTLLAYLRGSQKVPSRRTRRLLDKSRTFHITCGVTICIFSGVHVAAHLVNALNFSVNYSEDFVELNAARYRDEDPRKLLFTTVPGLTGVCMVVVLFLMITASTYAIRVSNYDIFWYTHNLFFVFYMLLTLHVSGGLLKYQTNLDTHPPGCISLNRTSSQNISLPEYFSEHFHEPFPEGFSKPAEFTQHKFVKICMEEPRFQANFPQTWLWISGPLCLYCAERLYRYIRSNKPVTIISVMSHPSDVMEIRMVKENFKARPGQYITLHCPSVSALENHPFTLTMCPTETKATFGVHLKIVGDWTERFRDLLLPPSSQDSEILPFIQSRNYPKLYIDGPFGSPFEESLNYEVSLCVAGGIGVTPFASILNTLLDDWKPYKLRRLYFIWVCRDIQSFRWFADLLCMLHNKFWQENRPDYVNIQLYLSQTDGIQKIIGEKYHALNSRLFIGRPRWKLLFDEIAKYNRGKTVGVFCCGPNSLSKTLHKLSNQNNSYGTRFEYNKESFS
NADPH oxidase 5 (Homo sapiens), sequence (Q96PH1 whole entry, looked up): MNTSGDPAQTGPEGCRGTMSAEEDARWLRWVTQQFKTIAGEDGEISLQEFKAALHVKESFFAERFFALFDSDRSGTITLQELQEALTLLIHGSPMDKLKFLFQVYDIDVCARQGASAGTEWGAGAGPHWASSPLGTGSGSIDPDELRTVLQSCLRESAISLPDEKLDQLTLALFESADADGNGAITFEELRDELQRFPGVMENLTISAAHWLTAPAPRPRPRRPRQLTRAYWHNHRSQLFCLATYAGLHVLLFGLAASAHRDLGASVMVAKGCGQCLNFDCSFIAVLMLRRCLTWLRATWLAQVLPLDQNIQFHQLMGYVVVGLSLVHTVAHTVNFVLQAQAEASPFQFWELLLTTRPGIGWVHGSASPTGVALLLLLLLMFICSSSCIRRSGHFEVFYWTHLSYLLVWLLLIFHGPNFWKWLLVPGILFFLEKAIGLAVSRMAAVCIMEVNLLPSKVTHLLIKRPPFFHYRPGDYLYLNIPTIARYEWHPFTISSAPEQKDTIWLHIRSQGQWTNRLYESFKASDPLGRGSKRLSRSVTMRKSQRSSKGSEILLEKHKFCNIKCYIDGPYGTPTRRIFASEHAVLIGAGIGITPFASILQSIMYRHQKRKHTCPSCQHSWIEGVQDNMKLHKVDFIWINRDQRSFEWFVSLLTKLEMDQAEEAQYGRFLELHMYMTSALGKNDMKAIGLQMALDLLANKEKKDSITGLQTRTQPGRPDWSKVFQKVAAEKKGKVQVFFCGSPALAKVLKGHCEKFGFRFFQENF
NADPH oxidase 2 (Homo sapiens), sequence (P04839 whole entry, looked up): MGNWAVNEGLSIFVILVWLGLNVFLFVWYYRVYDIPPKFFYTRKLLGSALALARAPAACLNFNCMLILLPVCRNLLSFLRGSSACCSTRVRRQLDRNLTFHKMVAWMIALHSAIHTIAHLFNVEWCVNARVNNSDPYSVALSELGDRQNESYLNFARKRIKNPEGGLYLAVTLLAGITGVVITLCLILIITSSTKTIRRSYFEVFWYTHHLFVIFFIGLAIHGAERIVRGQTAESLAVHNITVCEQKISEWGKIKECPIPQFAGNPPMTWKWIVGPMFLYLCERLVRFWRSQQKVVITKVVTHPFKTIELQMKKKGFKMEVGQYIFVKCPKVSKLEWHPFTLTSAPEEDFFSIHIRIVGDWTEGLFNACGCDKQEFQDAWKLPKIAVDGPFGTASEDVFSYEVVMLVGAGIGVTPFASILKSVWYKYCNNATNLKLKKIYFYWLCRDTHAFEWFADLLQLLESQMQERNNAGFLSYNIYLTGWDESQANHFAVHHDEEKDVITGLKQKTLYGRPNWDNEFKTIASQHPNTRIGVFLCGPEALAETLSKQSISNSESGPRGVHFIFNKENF

With `CCOC(=O)C=Cc1cccc(OC)c1O`, the z-score was -0.572 (inactive) in assay [1]; 21.2 (active) in [3]; 2.21 (inactive) in assay [4]; 0.957 (inactive) in assay [5]; -1.28 (inactive) in assay [6]; 1.73 in assay [7]. The z-score in assay [8] is -5.37 (inactive); in assay [9] it was -5.92 (inactive); in [10], -6.34; in assay [11], -0.364; in assay [12] it was 0.532; in [13] it was -0.834. For the same compound, the z-score in assay [14] is 0.408; in [15] it was -1.61; in assay [16], -0.94; in [17] it was 0.151 (inactive); in assay [18] it was -0.149; in assay [19] it was -1.25. For the same compound, the z-score in assay [20] was -0.787 (inactive). Besides, in [2], the composite z-score was -0.184.

With `CC(=O)n1cc(C(O)C2C=CC3C(=O)N(c4ccccc4)C(=O)C3N2Nc2ccc(C#N)cc2)c2ccccc21` (stereo not given), the z-score in [1] was -0.947 (inactive); in assay [3], 21.5 (active); in [4] it was 6.32 (inactive); in [5] it was 0.566 (inactive); in assay [6], 1.37 (inactive); in assay [7] it was -0.784. In addition, the z-score is -1.15 (inactive) in assay [8]; -4.31 (inactive) in [9]; -3.01 in assay [10]; 1.38 in assay [11]; -0.876 in assay [12]; 0.52 in assay [13]. For the same compound, the z-score was 0.245 in assay [14]; -0.434 in assay [15]; -1.04 in assay [16]; -0.855 (inactive) in assay [17]; 0.423 in assay [18]; -0.488 in [19]. Also, the z-score in assay [20] was 1.52 (inactive). The composite z-score in assay [2] was 0.201.

Turning to `COC(=O)[C@@]1(Cc2ccc(OC)cc2)[C@H]2c3cc(C(=O)N4CCCC4)n(CCc4ccccn4)c3C[C@H]2CN1C(=O)c1ccccc1`, the z-score was -1.76 (inactive) in [1]; 1.15 (inactive) in assay [3]; 0.453 (inactive) in assay [4]; 0.924 (inactive) in assay [5]; 0.518 (inactive) in [6]; 0.958 in assay [7]. The z-score in assay [8] is 0.48 (inactive); in assay [9], -2.11 (inactive); in [10], -3.82; in assay [11], -0.991; in assay [12], 1.13; in assay [13], -0.946. The z-score in assay [14] is 0.0275; in assay [15], -1.7; in assay [16] it was 1.1; in assay [17], -1.59 (inactive); in [18], -0.161; in assay [19] it was 0.00382. Also, in assay [20], the z-score was -0.201 (inactive). The composite z-score in assay [2] was determined as 0.496.

For `COc1ccccc1CN1C(=O)c2ccccc2[C@](Cc2ccccc2I)(C(=O)NC2CC2)[C@@H]1c1ccc(CO)cc1`, the z-score in [1] was 0.203 (inactive); in assay [3], 11.4 (active); in [4], 1.35 (inactive); in assay [5], 2.38 (inactive); in assay [6], 0.99 (inactive); in [7], -0.154. Besides, the z-score in assay [8] was -0.975 (inactive); in [9] it was -0.89 (inactive); in [10], -2.08; in [11], -0.741; in assay [12] it was -0.475; in assay [13], -0.468. In addition, the z-score was -0.664 in assay [14]; -1.54 in [15]; 1.32 in assay [16]; 0.424 (inactive) in assay [17]; -1.04 in assay [18]; -0.508 in assay [19]. In addition, in assay [20], the z-score is -0.264 (inactive). In [2], this compound displayed a composite z-score of -0.25.

Consider `Cc1cccc(/C=C/C=O)c1`, for which the z-score was 0.595 (inactive) in [1]; 0.118 (inactive) in assay [3]; -0.557 (inactive) in [4]; 0.565 (inactive) in assay [5]; -0.212 (inactive) in assay [6]; -0.57 in [7]. For the same compound, the z-score in assay [8] is -0.0862 (inactive); in assay [9], 0.0658 (inactive); in [10] it was 1.56; in [11], 0.175; in [12], -0.49; in [13], 0.486. Also, the z-score was -0.127 in assay [14]; -0.46 in assay [15]; 0.895 in assay [16]; 0.898 (inactive) in [17]; -0.691 in [18]; -0.313 in [19]. For the same compound, in assay [20], the z-score is 0.0956 (inactive). For the same compound, in [2], the composite z-score was -0.0479.

Consider `C=C(C(=O)CC[C@H](OC(=O)c1cccnc1)c1ccccc1OCCO)C(C)C`, for which the z-score in assay [1] was -0.378 (inactive); in assay [3], 9.51 (active); in assay [4], 0.943 (inactive); in [5] it was 0.611 (inactive); in [6] it was 0.381 (inactive); in assay [7], 0.142. In addition, the z-score in assay [8] is -1.85 (inactive); in [9] it was -0.81 (inactive); in [10], -2.03; in assay [11], 0.219; in assay [12] it was -0.602; in assay [13] it was -0.967. The z-score was -2.21 in assay [14]; -1.69 in [15]; -1.45 in assay [16]; 0.31 (inactive) in [17]; -0.742 in assay [18]; -0.477 in assay [19]. Moreover, the z-score in [20] was 0.626 (inactive). In [2], this compound yielded a composite z-score of 0.188.

Regarding `O=C1C2C=CC(C(O)c3ccccn3)N(Nc3ccccc3F)C2C(=O)N1c1ccccc1` (stereo not given), the z-score was -0.882 (inactive) in assay [1]; 0.671 (inactive) in assay [3]; 0.571 (inactive) in assay [4]; 0.42 (inactive) in assay [5]; 1.19 (inactive) in [6]; -0.725 in assay [7]. For the same compound, the z-score in assay [8] was -1.63 (inactive); in assay [9], -3.57 (inactive); in assay [10], -1.54; in assay [11], -0.922; in assay [12] it was -1.12; in assay [13], 1.04. Also, the z-score was -0.211 in [14]; -0.217 in assay [15]; -0.793 in assay [16]; 0.608 (inactive) in [17]; -0.196 in assay [18]; -0.541 in assay [19]. Also, the z-score in assay [20] was -0.52 (inactive). For the same compound, the composite z-score in [2] was -0.133.

Take `Cc1ccc(N2C(=O)c3ccccc3[C@@H](C(=O)NCC(C)C)[C@@H]2c2ccc(CO)cc2)nc1`: the z-score in [1] was 0.569 (inactive); in assay [3] it was 3.15 (inactive); in assay [4] it was 0.48 (inactive); in assay [5] it was 1.38 (inactive); in [6] it was 0.231 (inactive); in assay [7], 0.0174. Moreover, the z-score is -0.0277 (inactive) in [8]; 0.918 (inactive) in assay [9]; 0.84 in assay [10]; 0.593 in [11]; -0.136 in assay [12]; 0.558 in [13]. Besides, the z-score in [14] is -0.0617; in assay [15] it was 0.662; in assay [16], 2.02; in assay [17], 1.09 (inactive); in [18], -0.482; in [19] it was 0.133. Moreover, in assay [20], the z-score is -0.613 (inactive). Besides, the composite z-score in assay [2] was -0.0186.

`[N-]=[N+]=Nc1ccccc1[C@@H]1OC(c2ccc(OCCCO)cc2)=N[C@]1(CCS(=O)(=O)c1ccccc1)C(=O)N1CCCCC1`: the z-score was -0.112 (inactive) in assay [1]; 30.2 (active) in assay [3]; 25 (active) in [4]; 1.7 (inactive) in assay [5]; 3.94 (inactive) in [6]; -0.174 in assay [7]. Moreover, the z-score in [8] was -1.33 (inactive); in [9], 1.85 (inactive); in [10], 1.52; in assay [11], -0.564; in [12], -0.56; in [13], -0.0675. The z-score in [14] is -0.92; in [15], -0.739; in assay [16], -0.827; in assay [17] it was 0.0238 (inactive); in assay [18] it was -0.881; in assay [19], -0.923. Further, the z-score in [20] was -0.127 (inactive). The same compound showed a composite z-score in assay [2] of 1.12.
